# Shown are actives, neighbours in structure and some others; about 0.77% of the full set was active somewhere.
# Mtb RmlCD inh = M. tuberculosis RmlC/RmlD coupled enzyme inhibitors, primary screen, biochemical, compound mixtures, 384-well, from 1536-well plates. dTDP-4-dehydrorhamnose reductase (Mycobacterium tuberculosis (strain ATCC 25618 / H37Rv)) …. RmlC+RmlD coupled enzyme assay, percent inhibition; primary screen in compound mixtures. inhibition, % at 3.6 µM. actives 0.03% (n = 160,000); in the data active means inhibition mostly above about 34%, no sharp cut-off
# RecA intein inh = Mtb RecA intein splicing inhibitors, primary screen, biochemical, fluorescence, HTS; AID 2221, 2009; Protein RecA (Mycobacterium tuberculosis (strain ATCC 25618 / H37Rv)), P9WHJ3; cell-free RecA intein splicing; inhibition, % (test concentration not listed); actives 0.75% (n = 290,000); in the data active means inhibition above about 30%;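 further: 0% = vehicle wells and 100% = reference inhibitor control wells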
# Target sequence (P9WHJ3 whole entry, looked up): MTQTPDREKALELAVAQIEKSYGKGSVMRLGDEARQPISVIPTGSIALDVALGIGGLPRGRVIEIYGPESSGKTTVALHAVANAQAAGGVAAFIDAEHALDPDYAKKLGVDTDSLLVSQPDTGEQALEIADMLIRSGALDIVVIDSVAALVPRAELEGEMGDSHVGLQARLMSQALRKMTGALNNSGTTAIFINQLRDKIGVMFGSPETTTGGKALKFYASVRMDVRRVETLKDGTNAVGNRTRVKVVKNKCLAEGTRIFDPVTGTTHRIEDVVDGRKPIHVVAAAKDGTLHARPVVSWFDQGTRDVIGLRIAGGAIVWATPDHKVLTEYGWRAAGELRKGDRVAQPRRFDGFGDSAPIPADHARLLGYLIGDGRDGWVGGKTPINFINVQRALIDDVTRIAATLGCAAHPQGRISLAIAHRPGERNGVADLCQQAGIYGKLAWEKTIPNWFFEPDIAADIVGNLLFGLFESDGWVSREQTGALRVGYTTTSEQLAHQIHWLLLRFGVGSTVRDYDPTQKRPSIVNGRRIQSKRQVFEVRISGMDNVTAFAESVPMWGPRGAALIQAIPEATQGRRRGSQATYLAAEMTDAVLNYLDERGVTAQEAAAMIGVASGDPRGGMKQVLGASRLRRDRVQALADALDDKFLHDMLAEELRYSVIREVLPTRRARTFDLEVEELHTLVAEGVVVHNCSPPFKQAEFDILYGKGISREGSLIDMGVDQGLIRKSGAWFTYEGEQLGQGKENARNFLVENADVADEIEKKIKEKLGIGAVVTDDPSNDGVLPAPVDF
# Starred values were filed as active, the others as inactive; . = no result shown.
SMILES,Mtb RmlCD inh,RecA intein inh
CCn1c(COc2ccc(Cl)cc2)nnc1SCc1ccc(C#N)cc1,.,0.0
COC(=O)c1ccc(NC2=C(Cl)C(=O)OC2OC(=O)c2ccccc2)cc1 (stereo not given),6.0,30.4*
CCn1c(COc2ccc(Cl)cc2)nnc1SC1CCc2ccccc2C1=O (stereo not given),6.8,62.4*
COC(=O)c1cccc(N2C(=O)C3CC=CCC3C2=O)c1 (stereo not given),.,3.8
C/C(=N\NC(=O)c1ccc([N+](=O)[O-])cc1)c1cc2ccccc2oc1=O,9.0,86.5*
Cc1ccc(OCCSCc2nnc(NC(=O)Nc3cccc(Cl)c3)s2)cc1,.,-1.1
Cc1ccc(/C=[N+](/C)[O-])cc1,2.8,0.0
O=C(CCl)Nc1cn(-c2ccccc2)nc1-c1ccc(F)cc1,2.2,46.2*
O=C(Nc1cccc2ccccc12)c1cnsn1,1.6,0.6
NC(=O)NCCCC(=O)OCC(=O)c1ccc2ccccc2c1,0.7,-0.2
O=C(Nc1ccc(F)cc1)c1nn(-c2ccccc2)c(=O)cc1Cl,-10.9,30.6*
COc1ccc(C2C(C#N)=C(N)Oc3cc(C)n(Cc4ccco4)c(=O)c32)cc1 (stereo not given),-8.3,-1.2
CC(C)c1[nH]nc2c1C(c1cccc(OC(=O)N3CCOCC3)c1)C(C#N)=C(N)O2 (stereo not given),.,44.8*
O=C(Nc1ccccc1-c1nnc(SCc2ccc(Cl)cc2Cl)o1)c1ccccc1,4.9,-3.1
COC(=O)Cc1c(C)[nH]n(-c2cc(Cl)cc(Cl)c2)c1=O,-8.9,40.3*
C=C1C(=O)O[C@@H]2C[C@@H](C)[C@@H]3C=CC(=O)[C@@]3(C)[C@@H](OC(=O)CC(=O)O[C@H]3[C@@H]4C(=C)C(=O)O[C@@H]4C[C@@H](C)[C@@H]4C=CC(=O)[C@]43C)[C@H]12,3.6,33.1*
Cc1ccc2c(c1)N(CC(=O)N1CCN(C3CCCCC3)CC1)C(=O)CO2,.,-0.9
Fc1cccc(CNCC2CCCO2)c1 (stereo not given),.,-1.7
Cc1ccc(OCC(=O)N2CCCC(CO)(CCOc3ccccc3)C2)cc1 (stereo not given),.,2.4
Cc1ccccc1NC1=C(Cl)C(=O)OC1OC(=O)c1ccco1 (stereo not given),.,43.4*
Cc1ccc(S(=O)(=O)NCC(=O)N(CC(=O)NCc2ccco2)C2CCCC2)cc1,.,0.0
Cc1cccc(Cn2ncc(Cl)c(Cl)c2=O)c1,14.1,55.2*
Cc1cc(-c2nc(C)c(C(=O)NNC(=O)NC(C)C)s2)no1,4.6,-1.0
Cc1c(NC(=O)CSCc2ccc(Cl)cc2Cl)cccc1C(=O)O,.,-1.7
COc1ccc(/C=N\NC(=O)c2nn(C)cc2Cl)cc1CN1CCOCC1,62.3,-1.5
SMILES,Mtb RmlCD inh,RecA intein inh
O=C(NCCC(=O)N1CCN(C(=O)c2ccco2)CC1)c1ccc(Br)cc1,.,-4.9
COc1ccc(-c2cc3nc4n(c(=O)c3s2)CCC4)cc1,76.6*,-2.4
O=C(Cc1c(F)cccc1Cl)NNC(=O)Nc1ccc2c(c1)OCO2,.,-1.4
COc1ccc(-c2cc3nc4n(c(=O)c3s2)CCCCC4)cc1,-8.1,-2.3
COC(C[C@H]1O[C@H]1[C@H](O)[C@H](C)OCc1ccccc1)OC,.,1.3
CCN(CC)S(=O)(=O)c1ccc(C)c(NC(=O)/C=C/c2cccs2)c1,2.6,4.4
COc1ccccc1C(=O)N1CCN(Cc2nc(CC3CC3)no2)CC1,3.8,-2.8
O=C(CSc1ncnc2c1nnn2Cc1ccccc1F)NCC1CCCO1 (stereo not given),.,50.3*
CCCNc1ccc(C(=O)OCC)cc1[N+](=O)[O-],4.8,3.6
CCOC(=O)C1CCN(Cc2ccc3ccccc3c2)CC1,.,-1.3
COc1ccc(N2C(=O)CSC23C(=O)N2c4c(cccc43)C(C)=CC2(C)C)cc1 (stereo not given),3.3,33.3*
O=C(O)c1ccc(-n2c(=O)c3ccccc3c3ccccc3c2=O)cc1,8.7,31.8*
COc1ccc(C2CC(C(F)(F)F)n3ncc(C(=O)Nc4c(C)n(C)n(-c5ccccc5)c4=O)c3N2)cc1 (stereo not given),.,0.4
CCCCCOc1ccc(/C=c2\sc3nc(=O)c(-c4ccccc4)nn3c2=O)cc1OC,11.7,-3.9
Cc1cccc(C(=O)NC2C(=O)NNC2c2ccc(Cl)cc2)c1 (stereo not given),0.9,91.6*
CC(=O)NC1=C(Nc2ccc(N(C)C)cc2)C(=O)c2ccccc2C1=O,.,76.2*
COC(=O)c1ccc(Oc2nc(NC(C)(C)C)nc(N3CCOCC3)n2)cc1,38.5,0.4
Cc1cccc(CN2CCN(C(=O)CCl)CC2)c1,-8.3,33.1*
O=C(Cc1n[nH]c(=O)[nH]c1=O)N/N=C/c1cccc(Cl)c1,.,0.4
Cc1cccnc1NC(=O)Nc1cccc(Cl)c1,.,-1.8
Brc1ccc(Cn2c(-c3ccc(Br)o3)nc3ccccc32)o1,.,30.4*
Cc1cc(C)c2nc(SC(C)C#N)cc(C)c2c1 (stereo not given),.,-4.9
O=C(/C=C/c1ccc(F)cc1)N1CCN(c2ccccn2)CC1,-6.2,3.5
N#CC(C(=O)Nc1ccc(Cl)c(Cl)c1)=C1Nc2ccccc2N1,-17.4,-0.5
CCCCn1c(N)c(N(CCOC)C(=O)CCCc2nc3ccccc3s2)c(=O)[nH]c1=O,.,-0.2
SMILES,Mtb RmlCD inh,RecA intein inh
O=C(CN1CCCc2ccccc21)N/N=C/c1ccc(O)cc1O,1.0,-0.3
CCOc1ccccc1-c1noc(CCC(=O)NC2CCCCC2)n1,.,1.9
O=S(=O)(c1cnc(Cl)c(Cl)c1)N1CCN(c2ncccn2)CC1,-12.6,0.4
CC1=NN(c2cccc([N+](=O)[O-])c2)C(=O)C1,10.4,84.1*
Cc1nc2c(=O)n(C)c(=O)n(C)c2nc1Cl,5.9,44.6*
CCCN1C(=O)C(NC(C)=O)c2ccccc21 (stereo not given),.,-1.2
CC(C)(C)c1ccc(/C=C2\SC(=O)N(CCNC(=O)c3cccc(S(=O)(=O)N4CCOCC4)c3)C2=O)cc1,0.1,30.9*
Cc1nc2ccccc2c2c1C(=O)N(c1cccc(C(=O)O)c1)C2=O,-11.7,44.8*
CCOC(=S)SCC(=O)Nc1nc(-c2ccc(Br)cc2)cs1,.,21.5
Cc1nc2ccccc2c(=O)n1-c1ccc(C(=O)O)cc1,.,1.1
CN1C(=O)C(Cc2ccsc2)C(=O)N(C)C1=O,-5.5,0.0
CC(=O)N(C)c1ccc(NC(=O)c2ccc([N+](=O)[O-])cc2Cl)cc1,.,-10.4
Cc1ccc(N=C2SC(C(=O)O)CC(=O)N2C)cc1C (stereo not given),9.1,-1.5
CS(=O)(=O)c1ccc(Sc2nc3ccccc3s2)c([N+](=O)[O-])c1,-1.1,0.2
COc1ccc(/C(C)=N/NC(=O)CNC(=O)c2ccncc2)cc1,.,-2.1
Cc1[nH]n2c(=O)c3c(nc2c1-c1ccc(F)cc1)CCCC3,5.0,-4.2
COc1ccc(C2=NS(=O)(=O)N(C)C(C(=O)Nc3cc(OC)c(OC)c(OC)c3)=C2)cc1,.,3.5

# High-throughput results as filed in PubChem.
